Reference: paper PMC5540273 (PLoS ONE, 2017)

Key:
Conditions in all cases: concentration: 1 μM, replicates: in singlicate; n = 1
DMPK2 = test system: T1, DMPK2
T1 construct: gene CDC42BPG

DMPK = test system: DMPK
DRAK1 = test system: T2, DRAK1
T2 construct: gene STK17A

DRAK2 = test system: T3, DRAK2
T3 construct: gene STK17B

DYRK1A = test system: DYRK1A
DYRK1B = test system: DYRK1B
DYRK2 = test system: DYRK2
EGFR = test system: EGFR
EIF2AK1 = test system: EIF2AK1
EPHA1 = test system: EPHA1
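Also: KINOMEscan kinase panel screen.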

## FC(F)(F)c1ccccc1-c1cc(-c2c[nH]nc2-c2ccccn2)ccn1 [GW679396]
DMPK2
  %Inh: 7%
DMPK
  %Inh: 16%
DRAK1
  %Inh: 14%
DRAK2
  %Inh: 2%
DYRK1A
  %Inh: 0%
DYRK1B
  %Inh: 13%
DYRK2
  %Inh: 12%
EGFR
  %Inh: 0%
EIF2AK1
  %Inh: 0%
EPHA1
  %Inh: 0%

## CCn1c(-c2c(N)noc2C)nc2cnccc21 [SB-737856]
DMPK2
  %Inh: 99.8%
DMPK
  %Inh: 0%
DRAK1
  %Inh: 0%
DRAK2
  %Inh: 0%
DYRK1A
  %Inh: 30%
DYRK1B
  %Inh: 0%
DYRK2
  %Inh: 4%
EGFR
  %Inh: 24%
EIF2AK1
  %Inh: 3%
EPHA1
  %Inh: 0%

## COc1ccc(CSc2nnc(-c3ccc4c(c3)CCO4)o2)cc1
DMPK2
  %Inh: 0%
DMPK
  %Inh: 0%
DRAK1
  %Inh: 0%
DRAK2
  %Inh: 3%
DYRK1A
  %Inh: 0%
DYRK1B
  %Inh: 35%
DYRK2
  %Inh: 0%
EGFR
  %Inh: 0%
EIF2AK1
  %Inh: 0%
EPHA1
  %Inh: 0%

## CNC(=O)c1ccc(C)c(-n2c(C)cc(OCc3ccc(F)cc3F)c(Br)c2=O)c1
DMPK2
  %Inh: 0%
DMPK
  %Inh: 0%
DRAK1
  %Inh: 1%
DRAK2
  %Inh: 0%
DYRK1A
  %Inh: 0%
DYRK1B
  %Inh: 56%
DYRK2
  %Inh: 0%
EGFR
  %Inh: 0%
EIF2AK1
  %Inh: 0%
EPHA1
  %Inh: 5%

## COC(=O)c1cccc(NC(=O)NC2CCN(c3ccnc(Nc4ccc(OC)cc4)n3)C2)c1 (stereo not shown) [GSK1379746]
DMPK2
  %Inh: 0%
DMPK
  %Inh: 0%
DRAK1
  %Inh: 4%
DRAK2
  %Inh: 10%
DYRK1A
  %Inh: 11%
DYRK1B
  %Inh: 15%
DYRK2
  %Inh: 9%
EGFR
  %Inh: 31%
EIF2AK1
  %Inh: 0%
EPHA1
  %Inh: 6%

## Cc1ccccc1-c1cc(-c2c[nH]nc2-c2ccccn2)ccn1 [GW680061]
DMPK2
  %Inh: 0%
DMPK
  %Inh: 0%
DRAK1
  %Inh: 2%
DRAK2
  %Inh: 0%
DYRK1A
  %Inh: 14%
DYRK1B
  %Inh: 0%
DYRK2
  %Inh: 0%
EGFR
  %Inh: 38%
EIF2AK1
  %Inh: 0%
EPHA1
  %Inh: 3%

## Cc1c(Cn2c3ccccc3n3c(=O)cc(N4CCOCC4)nc23)cccc1C(F)(F)F [GSK2306394]
DMPK2
  %Inh: 0%
DMPK
  %Inh: 0%
DRAK1
  %Inh: 0%
DRAK2
  %Inh: 0%
DYRK1A
  %Inh: 7%
DYRK1B
  %Inh: 0%
DYRK2
  %Inh: 14%
EGFR
  %Inh: 48%
EIF2AK1
  %Inh: 0%
EPHA1
  %Inh: 0%

## Cc1ccccc1Cn1ccn2c(=O)cc(N3CCOCC3)nc12 [GSK2269905]
DMPK2
  %Inh: 0%
DMPK
  %Inh: 0%
DRAK1
  %Inh: 0%
DRAK2
  %Inh: 0%
DYRK1A
  %Inh: 16%
DYRK1B
  %Inh: 0%
DYRK2
  %Inh: 0%
EGFR
  %Inh: 15%
EIF2AK1
  %Inh: 8%
EPHA1
  %Inh: 4%

## Nc1nccc(-c2c(-c3ccc(F)cc3)ncn2C2CCN(Cc3ccccc3)CC2)n1 [SB-219980]
DMPK2
  %Inh: 52%
DMPK
  %Inh: 0%
DRAK1
  %Inh: 10%
DRAK2
  %Inh: 14%
DYRK1A
  %Inh: 0%
DYRK1B
  %Inh: 0%
DYRK2
  %Inh: 14%
EGFR
  %Inh: 10%
EIF2AK1
  %Inh: 0%
EPHA1
  %Inh: 0%

## COc1ccc(Nc2nccc(NCCNC(=O)Nc3cc(C)ccc3C)n2)cc1 [GSK1379899]
DMPK2
  %Inh: 0%
DMPK
  %Inh: 0%
DRAK1
  %Inh: 0%
DRAK2
  %Inh: 0%
DYRK1A
  %Inh: 18%
DYRK1B
  %Inh: 7%
DYRK2
  %Inh: 2%
EGFR
  %Inh: 27%
EIF2AK1
  %Inh: 0%
EPHA1
  %Inh: 5%

## COC(=O)C(NC(=O)NC1CCN(c2ccnc(Nc3ccc(F)cc3)n2)C1)c1ccccc1 (stereo not shown) [GSK1379712]
DMPK2
  %Inh: 1%
DMPK
  %Inh: 0%
DRAK1
  %Inh: 2%
DRAK2
  %Inh: 0%
DYRK1A
  %Inh: 0%
DYRK1B
  %Inh: 17%
DYRK2
  %Inh: 13%
EGFR
  %Inh: 23%
EIF2AK1
  %Inh: 0%
EPHA1
  %Inh: 10%

## CSc1ccc(-c2nc3n(c2-c2ccncc2)CCC3)cc1 [SKF-105561]
DMPK2
  %Inh: 0%
DMPK
  %Inh: 0%
DRAK1
  %Inh: 1%
DRAK2
  %Inh: 0%
DYRK1A
  %Inh: 3%
DYRK1B
  %Inh: 0%
DYRK2
  %Inh: 0%
EGFR
  %Inh: 7%
EIF2AK1
  %Inh: 0%
EPHA1
  %Inh: 12%

## NS(=O)(=O)c1cccc(N/C=C2\C(=O)Nc3ccc(S(=O)(=O)Cc4c(Cl)cccc4Cl)cc32)c1 [GSK398099]
DMPK2
  %Inh: 18%
DMPK
  %Inh: 0%
DRAK1
  %Inh: 0%
DRAK2
  %Inh: 0%
DYRK1A
  %Inh: 29%
DYRK1B
  %Inh: 14%
DYRK2
  %Inh: 9%
EGFR
  %Inh: 24%
EIF2AK1
  %Inh: 0%
EPHA1
  %Inh: 12%

## O=C1NC(=O)C(c2ccc(Cl)cc2)=C1Nc1cccc(Cl)c1 [SB-317651]
DMPK2
  %Inh: 0%
DMPK
  %Inh: 0%
DRAK1
  %Inh: 4%
DRAK2
  %Inh: 0%
DYRK1A
  %Inh: 15%
DYRK1B
  %Inh: 52%
DYRK2
  %Inh: 1%
EGFR
  %Inh: 20%
EIF2AK1
  %Inh: 4%
EPHA1
  %Inh: 0%

## CNCc1ccc2nc(NC(=O)c3ccc(C(C)(C)C)cc3)cn2c1
DMPK2
  %Inh: 0%
DMPK
  %Inh: 7%
DRAK1
  %Inh: 11%
DRAK2
  %Inh: 24%
DYRK1A
  %Inh: 35%
DYRK1B
  %Inh: 0%
DYRK2
  %Inh: 6%
EGFR
  %Inh: 0%
EIF2AK1
  %Inh: 4%
EPHA1
  %Inh: 4%

## Cc1cccc2c(-c3ccncn3)c(-c3ccc(F)cc3)nn12 [GW515532]
DMPK2
  %Inh: 24%
DMPK
  %Inh: 0%
DRAK1
  %Inh: 0%
DRAK2
  %Inh: 0%
DYRK1A
  %Inh: 23%
DYRK1B
  %Inh: 0%
DYRK2
  %Inh: 13%
EGFR
  %Inh: 47%
EIF2AK1
  %Inh: 0%
EPHA1
  %Inh: 16%
